Data from the supplement of paper PMC13094657.
± gives the standard deviation of the averaged measurements.

Columns and labels:
[1] = system: MDA-MB-231; assay: cell viability relative to vehicle unstimulated control (fraction); higher = more viable cells; details: pre-treatment time: 18 h then 24 h IFNg/TNF
[2] = system: MDA-MB-231; assay: kynurenine production, fold change vs DMSO IFNg/TNF control; higher = more kynurenine produced (less inhibition); details: pre-treatment time: 18 h then 24 h IFNg/TNF
Procedure, shortened: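 In 96-well plates, MDA-MB-231 cells (7 × 10^4/well) were given 24 h to settle, pre-treated for 18 h with each natural product in 0.1% DMSO, and stimulated for 24 h with IFNγ (1 U/ml) and TNF (6.25 ng/ml) at 37°C. Supernatants were processed with trichloroacetic acid and p-dimethylaminobenzaldehyde and read at 492 nm against 0–100 μM standards. In the first screening round, kynurenine production, as fold change over same-plate cytokine-stimulated vehicle wells, was averaged over duplicate plates.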
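For cell viability relative to vehicle unstimulated control in this document: viability of the cells left after supernatant collection, read with Deep Blue dye added for 4 h, as absorbance at 570 nm minus 600 nm.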

Row | SMILES | cell viability [1] | kynurenine production [2]
1 | CC1(C)CC[C@]2(C(=O)O)[C@H](O)C[C@]3(C)C(=CC[C@@H]4[C@@]5(C)CC[C@H](O)C(C)(C)[C@@H]5CC[C@]43C)[C@H]2C1 [Echinocystic acid] (compound dose: 10 uM) | 1.03 ± 0.014 | 0.787 ± 0.065
2 | C=C1CCC[C@]2(C)CC[C@@H](C(C)(C)O)C[C@@H]12 [Beta-Eudesmol] (compound dose: 10 uM) | 1.077 ± 0.0077 | 0.904 ± 0.14
3 | C=C1CC[C@@H]2[C@](C)(CO)[C@H](O)CC[C@@]2(C)[C@@H]1/C=C/C1=CCOC1=O [14-Deoxy-11,12-didehydroandrographolide] (compound dose: 10 uM) | 0.857 ± 0.047 | 0.921 ± 0.095
4 | C[C@H]1[C@H](C)CC[C@]2(C(=O)O[C@@H]3O[C@H](CO[C@@H]4O[C@H](CO)[C@@H](O[C@@H]5O[C@@H](C)[C@H](O)[C@@H](O)[C@H]5O)[C@H](O)[C@H]4O)[C@@H](O)[C@H](O)[C@H]3O)CC[C@]3(C)C(=CC[C@@H]4[C@@]5(C)C[C@@H](O)[C@H](O)[C@@](C)(CO)[C@@H]5[C@H](O)C[C@]43C)[C@H]12 [Madecassoside] (compound dose: 10 uM) | 1.03 ± 0.042 | 0.817 ± 0.099
5 | C=C(C)[C@@H]1CC[C@]2(C(=O)O)CC[C@]3(C)[C@H](CC[C@@H]4[C@@]5(C)CCC(=O)C(C)(C)[C@@H]5CC[C@]43C)[C@@H]12 [Betulonic acid] (compound dose: 10 uM) | 0.836 ± 0.033 | 0.785 ± 0.074
6 | CC(=O)OC1C2C(OC(=O)c3ccccc3)C(C)CC2(OC(C)=O)C(=O)C(C)=CC2C(CCC13CO3)C2(C)C (centres undefined) [Euphorbia factor L25] (compound dose: 10 uM) | 1.057 ± 0.0038 | 0.911 ± 0.07
7 | C[C@H](CC[C@@H](O[C@@H]1O[C@H](CO[C@@H]2O[C@H](CO)[C@@H](O)[C@H](O)[C@H]2O)[C@@H](O)[C@H](O)[C@H]1O)C(C)(C)O)[C@H]1CC[C@@]2(C)[C@@H]3CC=C4[C@@H](CC[C@H](O[C@@H]5O[C@H](CO)[C@@H](O)[C@H](O)[C@H]5O)C4(C)C)[C@]3(C)[C@H](O)C[C@]12C [Mogroside III] (compound dose: 10 uM) | 0.857 ± 0.018 | 0.997 ± 0.13
8 | CC(C)=CCC/C(C)=C/CC/C(C)=C/CO [Farnesol] (compound dose: 10 uM) | 0.994 ± 0.062 | 0.939 ± 0.2
9 | O=C(O)/C=C/c1ccccc1 [Trans-cinnamic acid] (compound dose: 10 uM) | 1.02 ± 0.019 | 0.882 ± 0.022
10 | C[C@]1(OC(=O)/C=C/c2ccccc2)C[C@@H](O)[C@]2(O)C=CO[C@@H](O[C@@H]3O[C@H](CO)[C@@H](O)[C@H](O)[C@H]3O)[C@@H]21 [Harpagoside] (compound dose: 10 uM) | 0.987 ± 0.013 | 0.91 ± 0.17
11 | C[C@]12C[C@@H](O)[C@@H]3C[C@@]1(O[C@@H]1O[C@H](CO)[C@@H](O)[C@H](O)[C@H]1O)[C@@]3(COC(=O)c1ccccc1)C(=O)O2 [Albiflorin] (compound dose: 10 uM) | 0.963 ± 0.031 | 0.908 ± 0.031
12 | COC(=O)C1=CO[C@@H](O[C@@H]2O[C@H](CO)[C@@H](O)[C@H](O)[C@H]2O)[C@@H]2[C@@]3(C)O[C@H]3[C@@H](O)[C@]12O [Sesamoside] (compound dose: 10 uM) | 0.9746 ± 0.0057 | 0.928 ± 0.12
13 | O=C(/C=C/c1ccc(O)c(O)c1)O[C@H](Cc1ccc(O)c(O)c1)C(=O)O [Rosmarinic acid] (compound dose: 10 uM) | 1.11 ± 0.14 | 0.908 ± 0.18
14 | COC(=O)c1cccnc1 [Methyl nicotinate] (compound dose: 10 uM) | 0.974 ± 0.037 | 0.874 ± 0.23
15 | C=C1[C@H](OC(=O)c2cccnc2)C[C@H]2[C@@H](/C=C(\C)C(=O)[C@@]3(OC(C)=O)C[C@H](C)[C@H](OC(=O)c4ccccc4)[C@@H]3[C@H]1OC(C)=O)C2(C)C [Euphorbia factor L9] (compound dose: 10 uM) | 1.07 ± 0.095 | 0.226 ± 0.028
16 | C[C@H]1[C@H](C)CC[C@]2(CO)CC[C@]3(C)C(=CC[C@@H]4[C@@]5(C)CC[C@H](O)C(C)(C)[C@@H]5CC[C@]43C)[C@H]12 [Uvaol] (compound dose: 10 uM) | 1.03 ± 0.14 | 0.98 ± 0.3
17 | CC1(C)[C@@H](O)CC[C@]2(C)[C@H]3C(=O)C=C4[C@H]5C[C@@](C)(C(=O)O)CC[C@]5(C)CC[C@@]4(C)[C@]3(C)CC[C@@H]12 [18α-Glycyrrhetinic acid] (compound dose: 10 uM) | 1.06 ± 0.11 | 0.943 ± 0.14
